The subject of the assay is Meloidogyne hapla J2. Nature of the assay: proportion of mobile M. hapla J2 relative to DMSO control (fraction of DMSO control); higher = more viable, less nematicidal, active = 0.7 or less. Particulars: 60 µM; 5 days; temperature: 20 °C. The procedure:
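DODA library (846 commercial 1,3,4- and 1,2,4-oxadiazole compounds plus commercial nematicide controls) screened at a single dose of 60 µM (0.6% DMSO) in 96-well plates, two biological replicates. Read-outs: C. elegans N2 L1 survival/reproduction score at day 6, 20 °C (0: 0-10 worms, 1: 11-20, 2: 21-50, 3: >50, 4: overgrown/starved). C. elegans daf-2 dauer, D. dipsaci and M. hapla J2 mobility at day 5, 20 °C, and P. penetrans mobility at day 5, 20 °C, each relative to DMSO controls. M. hapla egg hatching at day 12, 25 °C, relative to the mean of 8 DMSO wells on the same plate.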
As to `COc1ccc(-c2noc(-c3ccc(C)cc3)n2)cc1`, the “proportion of mobile M. hapla J2” value was 0.998 (inactive).
As for `Brc1ccc(-c2nc(-c3ccc4c(c3)OCO4)no2)cc1`, the figure is 1.03 (inactive); as for `CC(C)(C)c1ccc(-c2nc(-c3ccncc3)no2)cc1`, 1.03 (inactive); as for `CCC(=O)Nc1ccccc1-c1nc(-c2ccncc2)no1`, 0.938 (inactive).
For `Clc1cccc(-c2nc(-c3cccnc3)no2)c1`, the “proportion of mobile M. hapla J2” value is 0.312 (active).
Take `O=C(Nc1ccccc1-c1nc(-c2ccncc2)no1)c1cccc(Cl)c1`: the “proportion of mobile M. hapla J2” value is 1.04 (inactive).
As to `Cc1cc(C)cc(NC(=O)CSc2nnc(-c3ccccc3)o2)c1`, the “proportion of mobile M. hapla J2” value was 1.04 (inactive).
Under `C#CCOc1ccc(-c2nc(-c3ccccc3)no2)cc1` stands 1.06 (inactive).
For the molecule `COc1ccc(-c2noc(-c3ccccc3Cl)n2)cc1`, the “proportion of mobile M. hapla J2” value is 0.885 (inactive).
Under `Cc1ccc(-c2nnc(SCC(=O)Nc3ccc(Br)c(C)c3C)o2)cc1` stands 1.03 (inactive); under `COc1ccc(-c2nnc(SCC(=O)N(C)c3ccccc3)o2)cc1`, 1.05 (inactive); under `Brc1ccc(-c2nc(-c3cccnc3)no2)cc1`, 0.984 (inactive).
Under `Cc1ccoc1-c1nnc(-c2ccco2)o1` stands 0.949 (inactive); under `COc1ccc(-c2nnc(SCC(=O)c3ccc(C)o3)o2)cc1`, 1 (inactive).
For `CCn1cc(C(=O)CSc2nnc(-c3ccccc3)o2)c2ccccc21`, the “proportion of mobile M. hapla J2” value is 0.987 (inactive).
Consider `O=C(Nc1ccccc1-c1nc(-c2cccnc2)no1)c1ccc(Cl)cc1`, for which the “proportion of mobile M. hapla J2” value is 0.98 (inactive).
As for `CCOc1ccc(-c2nc(-c3cccnc3)no2)cc1OCC`, the figure is 0.906 (inactive).
As to `Cc1ccc(SCc2nc(-c3ccccc3)no2)cc1`, the “proportion of mobile M. hapla J2” value was 1.14 (inactive).
`Cc1ccc(C(=O)Nc2ccccc2-c2nc(-c3ccncc3)no2)cc1C`: the “proportion of mobile M. hapla J2” value is 1.06 (inactive).
With `CCOc1cc(-c2nc(-c3ccc(C)nc3OCC)no2)cc(OCC)c1OCC`, the “proportion of mobile M. hapla J2” value is 0.908 (inactive).
As for `Clc1ccc(CSc2nnc(-c3ccccc3)o2)cc1Cl`, the figure is 1.01 (inactive); as for `O=C(CSc1nnc(-c2ccc(Cl)cc2)o1)NCc1ccccc1`, 0.901 (inactive); as for `CC(C)(C)c1ccc(-c2nnc(SCC(=O)c3ccc(F)cc3)o2)cc1`, 0.825 (inactive).
Under `CCCOc1ccc(-c2ccc(-c3nc(-c4cccnc4)no3)cc2)cc1` stands 1.02 (inactive).
On to `COc1ccc(CCC(=O)Nc2ccc(-c3noc(COc4ccccc4C)n3)cc2)cc1`, for which the “proportion of mobile M. hapla J2” value was 0.898 (inactive).
As for `Clc1cccc(-c2nc(-c3ccncc3)no2)c1`, the figure is 0.634 (active); as for `Clc1ccc(-c2noc(-c3ccccc3Br)n2)cc1`, 0.995 (inactive).
Take `Cc1ccc(-c2nnc(SCC(=O)Nc3ccccc3)o2)cc1`: the “proportion of mobile M. hapla J2” value was 0.996 (inactive).
Turning to `Cc1cccc(-c2noc(COc3ccccc3Cl)n2)c1`, the “proportion of mobile M. hapla J2” value is 0.894 (inactive).
Consider `Cc1csc(NC(=O)CSc2nnc(-c3cccc(Cl)c3)o2)n1`, for which the “proportion of mobile M. hapla J2” value was 1.05 (inactive).
Under `Cc1csc(NC(=O)CSc2nnc(-c3ccccc3Cl)o2)n1` stands 0.849 (inactive); under `Cc1ccc(CSc2nnc(-c3ccco3)o2)cc1`, 0.628 (active).
Under `COC(=O)c1ccc(NC(=O)CSc2nnc(-c3ccc(Cl)cc3Cl)o2)cc1` stands 0.929 (inactive); under `O=C(CSc1nnc(-c2ccccc2)o1)Nc1cccc(C(F)(F)F)c1`, 1 (inactive).
Under `CN(C(=O)CSc1nnc(-c2ccccc2)o1)c1ccccc1` stands 1.02 (inactive).
`Fc1cccc(Cl)c1CSc1nnc(-c2ccccc2)o1`: the “proportion of mobile M. hapla J2” value was 1 (inactive).
Turning to `Clc1ccccc1OCc1nc(-c2ccccn2)no1`, the “proportion of mobile M. hapla J2” value was 1 (inactive).
As for `CCc1ccc(NC(=O)CSc2nnc(-c3ccco3)o2)cc1`, the figure is 0.899 (inactive).
Consider `CCc1cccc(CC)c1NC(=O)CSc1nnc(-c2ccccc2OC)o1`, for which the “proportion of mobile M. hapla J2” value is 0.758 (inactive).
Under `Cc1ccc(C)c(-c2nc(-c3ccncc3)no2)c1` stands 1.09 (inactive).

Source of the values: the supplement of paper PMC11219838.
